RTF Ca sens act – cardiac RTF calcium sensitization. IANBD-labeled TnC RTF fluorescence at EC20 calcium; 0% EC20 calcium, 100% full calcium. activation, % at 7.2 µM. 0.24% of 340,000 active. AID 493008;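 active means activation above the mean over all tested compounds plus 3 SD, cut at about 30% in these data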;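 further: rise in fluorescence read as greater calcium sensitivity of cardiac thin filaments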
ANO1 activ – activates or potentiates the mouse TMEM16A chloride channel; Q8BHY3; HEK293 TMEM16A/YFP-H148Q/I152L, iodide quench fluorescence; hits give low values; B-score at 10 µM; 0.3% of 340,000 active; AID 623877;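 active means fluorescence-ratio B-score plate-corrected deviation score at least 3 library SD below zero, with starting fluorescence score within 5 deviations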;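 further: channel opened by trigger with iodide after compound preincubation; score built on the fluorescence ratio of max minus min over baseline; more negative score means more quench and so TMEM16A activation or potentiation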
Target sequence (Q8BHY3 whole entry, looked up): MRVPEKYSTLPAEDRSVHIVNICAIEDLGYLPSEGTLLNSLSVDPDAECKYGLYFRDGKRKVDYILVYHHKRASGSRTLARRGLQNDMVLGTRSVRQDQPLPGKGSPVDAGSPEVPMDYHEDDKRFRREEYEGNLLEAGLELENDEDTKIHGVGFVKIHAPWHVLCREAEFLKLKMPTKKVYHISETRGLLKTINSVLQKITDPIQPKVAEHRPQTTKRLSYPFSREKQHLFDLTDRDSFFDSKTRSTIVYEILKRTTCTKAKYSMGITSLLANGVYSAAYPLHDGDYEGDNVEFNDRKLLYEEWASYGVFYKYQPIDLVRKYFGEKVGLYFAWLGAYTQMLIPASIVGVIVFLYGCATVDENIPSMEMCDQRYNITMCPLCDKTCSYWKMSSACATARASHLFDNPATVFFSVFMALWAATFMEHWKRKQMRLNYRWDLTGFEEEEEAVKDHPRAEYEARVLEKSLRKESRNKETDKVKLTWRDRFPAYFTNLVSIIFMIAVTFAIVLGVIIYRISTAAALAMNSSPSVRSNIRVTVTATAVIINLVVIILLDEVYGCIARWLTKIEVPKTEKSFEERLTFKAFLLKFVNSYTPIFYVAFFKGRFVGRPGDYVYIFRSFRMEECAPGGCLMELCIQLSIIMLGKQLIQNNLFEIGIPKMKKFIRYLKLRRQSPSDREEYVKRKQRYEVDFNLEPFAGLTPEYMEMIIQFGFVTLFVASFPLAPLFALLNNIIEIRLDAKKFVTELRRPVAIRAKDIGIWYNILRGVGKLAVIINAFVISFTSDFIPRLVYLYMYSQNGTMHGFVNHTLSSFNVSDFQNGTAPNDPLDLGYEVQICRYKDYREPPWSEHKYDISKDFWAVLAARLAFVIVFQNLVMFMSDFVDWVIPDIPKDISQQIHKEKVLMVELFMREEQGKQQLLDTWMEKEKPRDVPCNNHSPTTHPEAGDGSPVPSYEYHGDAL
RTF Ca sens inh – cardiac RTF calcium desensitization; P19429+P45379; IANBD-labeled cardiac RTF, Ca2+ fluorescence; inhibition, % at 7.15 µM; 0.12% of 340,000 active;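 active means inhibition above the mean inhibition of all tested compounds plus 3 SD, cut at about 17% in these data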;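 further: assay run at fixed EC70 calcium of 1.6 mM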
CRFBP-R2 block – blocks CRF-induced signaling of the CRF-BP/CRF-R2 complex | HEK293 CRF-R2/CRF-BP, CRF-induced calcium fluorescence | inhibition, % at 11.8 µM | 0.59% of 350,000 active | AID 588475;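 active means inhibition of the ligand-induced calcium signal above about 50% at the single tested concentration, limit read from the data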
CRFBP-R2 agonist – CRF-BP/CRF-R2 complex agonism; HEK293 CRF-R2/CRF-BP, calcium dye fluorescence (FLIPR); percent of saturating CRF peptide response; 0.46% of 350,000 active; AID 588473; activation, % at 13.2 µM;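 active means activation of at least 50%, plus an integration ratio under a set limit after plate pattern correction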;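 further: plate controls were neutral control wells without compound for no effect and CRF at EC100 for full effect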
TMEM16A inh – blocks the mouse calcium-activated chloride channel TMEM16A. Q8BHY3. HEK293 TMEM16A/YFP iodide influx fluorescence, ionomycin. normalized B-score (activity score, 25-100; higher = stronger inhibition) at 10 µM. 1.2% of 310,000 active. AID 588511;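 active means ratio plate-corrected score three or more library SD toward inhibition, starting fluorescence score within five deviations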;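 further: score derived from kinetic fluorescence span divided by baseline fluorescence per well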
* hit, by the source's call. In the library only some 2.4% were active in any assay of this set; here they are far more common.

`COc1cccc(CNc2ccc([N+](=O)[O-])cc2Cl)c1O` gave RTF Ca sens act -0.8, ANO1 activ inactive, RTF Ca sens inh -2.2, CRFBP-R2 block 2.0, CRFBP-R2 agonist -1.2 and TMEM16A inh 25*.
For CN(/C=C1/C(=O)CNC1=O)CCO the results were ANO1 activ inactive, CRFBP-R2 block 13.6, CRFBP-R2 agonist -1.1 and TMEM16A inh inactive.
C[C@H](CO)N1C[C@H](C)[C@@H](CN(C)S(C)(=O)=O)Oc2c(NC(=O)c3ccncc3)cccc2C1=O was read as RTF Ca sens act 0.4, ANO1 activ inactive, RTF Ca sens inh -8.8, CRFBP-R2 block 4.7 and CRFBP-R2 agonist -0.1.
For O=[N+]([O-])c1cccc(NC(=S)NCCc2ccccc2)c1 the results were RTF Ca sens act -2.2, ANO1 activ inactive, RTF Ca sens inh 5.3, CRFBP-R2 block 27.3, CRFBP-R2 agonist 12.0 and TMEM16A inh 100*.
Screening Cc1ccc2c(CC(=O)NCC(=O)Nc3c(C)cccc3C)coc2c1 returned RTF Ca sens act -4.3, ANO1 activ inactive, RTF Ca sens inh -1.1, CRFBP-R2 block 50.5*, CRFBP-R2 agonist -0.2 and TMEM16A inh inactive.
For O=[N+]([O-])c1c(Nc2ccc(O)cc2)cc(Cl)c2nonc12 the results were RTF Ca sens act -8.2, ANO1 activ -8.29*, RTF Ca sens inh 1.1, CRFBP-R2 block 66.9*, CRFBP-R2 agonist -1.8 and TMEM16A inh 100*.
Screening CCOc1ccc(NC(=O)CN(C)C(=O)COc2cccc3c2OC(C)(C)C3)cc1OCC returned RTF Ca sens act 0.9, ANO1 activ inactive, RTF Ca sens inh -5.4, CRFBP-R2 block 1.3 and CRFBP-R2 agonist -1.1.
`O=C(CSc1ccccc1Cl)N1CCC(c2nc3ccccc3s2)CC1` gave RTF Ca sens act -1.2, ANO1 activ inactive, RTF Ca sens inh -8.3, CRFBP-R2 block 4.4, CRFBP-R2 agonist 0.2 and TMEM16A inh 100*.
For Cc1cccc(NC(=O)c2cccc([N+](=O)[O-])c2O)c1C the results were RTF Ca sens act -0.5, ANO1 activ inactive, RTF Ca sens inh -5.0, CRFBP-R2 block 58.7* and CRFBP-R2 agonist 44.8.
For Cc1c(N=Nc2c(-c3ccc([N+](=O)[O-])cc3)[nH]n(C(N)=S)c2=O)cccc1[N+](=O)[O-] the results were RTF Ca sens act -10.1, ANO1 activ inactive, RTF Ca sens inh 15.5, CRFBP-R2 block 66.1* and CRFBP-R2 agonist 42.5.
`O=C(NC1CCCCC1)C(c1ccco1)N(C(=O)C(F)(F)F)C1CC1` (stereo not drawn) gave RTF Ca sens act -2.8, ANO1 activ -5.86*, RTF Ca sens inh -11.2, CRFBP-R2 block -4.9, CRFBP-R2 agonist 2.4 and TMEM16A inh inactive.
For CN(C)S(=O)(=O)NCC1CCCN(Cc2cc3ccccc3s2)C1 (stereo not drawn) the results were RTF Ca sens act 13.5, ANO1 activ inactive, RTF Ca sens inh -9.8, CRFBP-R2 block 7.2, CRFBP-R2 agonist -0.7 and TMEM16A inh inactive.
For CCOC(=O)c1c(CSc2ccc(CC)cc2)oc2ccc(O)c(CN(C)C)c12 the results were RTF Ca sens act -9.3, ANO1 activ inactive, RTF Ca sens inh -13.0, CRFBP-R2 block -0.2, CRFBP-R2 agonist -1.8 and TMEM16A inh 100*.
For NC(=O)c1ccccc1N1CCCCC1 the results were RTF Ca sens act 6.5, ANO1 activ inactive, RTF Ca sens inh 2.0, CRFBP-R2 block -10.1, CRFBP-R2 agonist -1.5 and TMEM16A inh inactive.
`O=C(CCCCn1ccc(=O)[nH]c1=O)Nc1ccc(C(=O)O)c(O)c1` gave RTF Ca sens act -0.4, ANO1 activ inactive, RTF Ca sens inh -1.5, CRFBP-R2 block 3.7 and CRFBP-R2 agonist 1.9.
Screening O=C1CC2CS(=O)(=O)CC2N1c1ccc(Oc2ccccc2)cc1 (stereo not drawn) returned RTF Ca sens act 7.4, ANO1 activ inactive, RTF Ca sens inh 4.9, CRFBP-R2 block 121.3*, CRFBP-R2 agonist -5.4 and TMEM16A inh inactive.
CCn1c(CCNC(=O)c2ccccc2Cl)n[nH]c1=S was read as RTF Ca sens act -1.8, ANO1 activ inactive, RTF Ca sens inh 1.7, CRFBP-R2 block 82.0*, CRFBP-R2 agonist -0.2 and TMEM16A inh inactive.
Screening CCOC(=O)C1CCCN(C2CC(=O)N(c3ccccc3)C2=O)C1 (stereo not drawn) returned RTF Ca sens act -4.9, ANO1 activ inactive, RTF Ca sens inh 9.2, CRFBP-R2 block 66.8*, CRFBP-R2 agonist -2.2 and TMEM16A inh inactive.
Screening CCOc1ccc(-n2ccc(=O)c(C(=O)Nc3ccc(S(=O)(=O)Nc4nccs4)cc3)n2)cc1 returned RTF Ca sens act 3.7, ANO1 activ -22.7*, RTF Ca sens inh -4.7, CRFBP-R2 block 14.6, CRFBP-R2 agonist -0.4 and TMEM16A inh inactive.
For CCOC(=O)c1nc2cc3n(c(C)c-2c1C)C(C)C(CC)=C3C (stereo not drawn) the results were RTF Ca sens act -3.0, ANO1 activ inactive, RTF Ca sens inh -6.5, CRFBP-R2 block -5.9, CRFBP-R2 agonist 4.1 and TMEM16A inh inactive.
For Cc1ccc(C2=NNC(c3ccc(Cl)cc3)=Nc3ccccc32)o1 the results were RTF Ca sens act 10.2, ANO1 activ inactive, RTF Ca sens inh -2.6, CRFBP-R2 block -14.2, CRFBP-R2 agonist -5.6 and TMEM16A inh inactive.
COc1ccc(C(=O)NC(=S)NNC(=O)c2ccncc2)cc1Br was read as RTF Ca sens act -2.7, ANO1 activ inactive, RTF Ca sens inh 2.7, CRFBP-R2 block -11.2 and CRFBP-R2 agonist 4.1.
CC1(c2ccccc2)NC(=O)N(CC(=O)Nc2ccc3c(c2)OCO3)C1=O (stereo not drawn) was read as RTF Ca sens act 0.0, ANO1 activ inactive, RTF Ca sens inh -2.9, CRFBP-R2 block -0.9, CRFBP-R2 agonist -1.6 and TMEM16A inh inactive.
For O=C(CC(=O)Nc1ccc(Cl)cc1)N/N=C\c1cccc(F)c1 the results were RTF Ca sens act 0.0, ANO1 activ inactive, RTF Ca sens inh 3.3, CRFBP-R2 block 1.8, CRFBP-R2 agonist -0.9 and TMEM16A inh inactive.
For O=C1NCCO1 the results were RTF Ca sens act 1.2, ANO1 activ inactive, RTF Ca sens inh 10.2, CRFBP-R2 block 12.1, CRFBP-R2 agonist -0.1 and TMEM16A inh inactive.

Screens: PubChem, several laboratories
